Results as given in PubChem BioAssay (NCI).
The panel holds about 79,000 compounds, 15% with a hit somewhere; the sample as a whole holds those more often. A number with no mark means an inactive call. The source made the active and inactive calls. No stated cut-off is given here; in the data, active means growth inhibition above about 70%; inactive means the rest.

Assay: NCI Yeast Anticancer Drug Screen. Data for the sgs1 strain (AID 173);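 further: 0% = growth of vehicle-only control cultures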
Conditions: S. cerevisiae sgs1 mutant, stronger effect = higher value
Description: Growth inhibition of yeast strains with defined genetic alterations is measured as a screen for potential anti-cancer activity. Selected strains with alterations in DNA damage repair or cell cycle control were exposed to compounds and growth inhibition was measured relative to vehicle treated controls. The strain used in this assay is sgs1

SMILES: COC(=O)C1=C(C(=O)OC)SC2(S1)C(C(=O)OC)=C(C(=O)OC)Sc1c2ssc1=O
- growth inhibition (at 1.2 µM): 43%
- growth inhibition (at 3.7 µM): 58%
- growth inhibition (at 11.0 µM): 87% (active)
- growth inhibition (at 33.0 µM): 99% (active)
- growth inhibition (at 100.0 µM): 93% (active)

SMILES: CC1(C)N=C(N)N=C(N)N1c1cccc(N)c1.[Sn]
- growth inhibition (at 1.2 µM): 14%
- growth inhibition (at 3.7 µM): 20%
- growth inhibition (at 11.0 µM): 19%
- growth inhibition (at 33.0 µM): 26%
- growth inhibition (at 100.0 µM): 52%

SMILES: O=C1C=C(CN(CCCl)CCCl)C(=O)C=C1CN(CCCl)CCCl
- growth inhibition (at 1.2 µM): 0%
- growth inhibition (at 3.7 µM): 1%
- growth inhibition (at 11.0 µM): 1%
- growth inhibition (at 33.0 µM): 12%
- growth inhibition (at 100.0 µM): 28%

SMILES: CCOP(=O)(CC(C)P(=O)(OCC)OCC)OCC.C[CH2][Sn]([Cl])([Cl])[CH2]C (stereo not given)
- growth inhibition (at 1.2 µM): -8%
- growth inhibition (at 3.7 µM): 4%
- growth inhibition (at 11.0 µM): 14%
- growth inhibition (at 33.0 µM): 85% (active)
- growth inhibition (at 100.0 µM): 95% (active)

SMILES: CCCCCCCCCCCCCCCCP(=O)(O)OCC(N)C(=O)O (stereo not given)
- growth inhibition (at 1.2 µM): -31%
- growth inhibition (at 3.7 µM): -58%
- growth inhibition (at 11.0 µM): -44%
- growth inhibition (at 33.0 µM): 18%
- growth inhibition (at 100.0 µM): 95% (active)

SMILES: N#Cc1cc(N(CCCl)CCCl)c([N+](=O)[O-])cc1[N+](=O)[O-]
- growth inhibition (at 1.2 µM): 29%
- growth inhibition (at 3.7 µM): 31%
- growth inhibition (at 11.0 µM): 44%
- growth inhibition (at 33.0 µM): 82% (active)
- growth inhibition (at 100.0 µM): 92% (active)

SMILES: CC1=C(CO)C2=C(C)C3(CC3)[C@@](C)(O)C(=O)C2=C1
- growth inhibition (at 1.2 µM): 4%
- growth inhibition (at 3.7 µM): 11%
- growth inhibition (at 11.0 µM): 29%
- growth inhibition (at 33.0 µM): 55%
- growth inhibition (at 100.0 µM): 78% (active)

SMILES: COC(COC(=O)N1CCN(C=O)CC1)C1=C(N2CC2)C(=O)C(C)=C(N2CC2)C1=O (stereo not given)
- growth inhibition (at 1.2 µM): 20%
- growth inhibition (at 3.7 µM): 14%
- growth inhibition (at 11.0 µM): 24%
- growth inhibition (at 33.0 µM): 40%
- growth inhibition (at 100.0 µM): 64%
